Compounds with a hit are over-represented: about 19% of the library has one in this group of screens.
uPA surface inh: cell surface uPA generation inhibition; 330,000 compounds, 0.31% hits; Potency, µM (doses to about 38.3 µM), most hits filed as inhibitors; cell surface uPA generation assay, qHTS; active = well fitted inhibition curve with a large enough effect; inconclusive = small, poorly fitted or top-dose-only effect; inactive = no such curve, though single readings can be large or run the other way; tested in mouse RAW 264.7 cells; note: nearly all actives have a fitted effect of over 55% in size
HT1080 IDH1KD tx: kills HT-1080 cells with IDH1 knockdown; HT-1080 IDH1 knockdown viability, ATP luminescence, 48 h; AID 686971; 360,000 compounds, 2% hits; Potency, µM (series often up to 46.1 µM), usual class: cytotoxic
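After a 2 h attachment period, IDH1KD HT-1080 cells took pin-transferred compound for 48 h at 37 °C; ATP-based luminescence after 10 min room-temperature reagent incubation reported viability.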
DT40 TDP1 CPT: growth inhibition of DT40 Tdp1-/-;hTDP1 cells with camptothecin (screen for TDP1 inhibitors); Potency, µM (series often up to 46.2 µM), hits mostly inhibitors; chicken DT40 Tdp1-/-;hTDP1 cells + 20 nM CPT, ATP luminescence, 48 h; AID 686979; 420,000 compounds, 12% hits; note: nearly all actives have a fitted effect of over 55% in size
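Cell growth measured by CellTiter-Glo luminescence after a minimum 48 h, 37 C compound exposure with 20 nM CPT in Tdp1-knockout DT40 cells stably expressing hTDP1, seeded 400/well; qHTS titration format.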
IL1B secr inh: inhibitors of inflammasome signaling (IL-1 beta secretion); THP-1 LPS/ATP IL-1B secretion, AlphaLISA, 16 h; stronger effect = lower value; 360,000 compounds, 4.7% hits; activity change, % at 57.5 µM; AID 743279; in the data active = activity change below about -50%; inconclusive = mostly about -30% to -49%
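Secreted IL-1B measured by AlphaLISA bead assay after 16 h compound exposure of THP-1 cells; compounds (final up to 57.5 uM) added 1 h before LPS (250 ng/mL) and ATP (1.25 mM) stimulation; lower signal means less secretion.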
HT1080-NT tox: kills 2HG-producing HT-1080-NT fibrosarcoma cells; HT-1080-NT fibrosarcoma viability, CellTiter-Glo ATP luminescence, 48 h; Potency, µM (highest dose often 46.1 µM), actives largely listed as cytotoxic; 360,000 compounds, 1.6% hits;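 note: NT is the 2HG producing partner of a matched IDH1 knockdown line; nearly all actives have a fitted effect of over 55% in size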
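750 cells/well, RPMI + 5% FBS; 2 h settle, compound pin-transfer, 48 h at 37 degrees C. CellTiter-Glo 10 min RT, luminescence. Normalized to DMSO and media-only wells.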
TDP1 cell noCPT: qHTS for Inhibitors of human tyrosyl-DNA phosphodiesterase 1 (TDP1): qHTS in cells in absence of CPT; Potency, µM (titrated, usually from 46.2 µM), actives largely listed as inhibitors; DT40 Tdp1-/- hTDP1 cells, no CPT, ATP luminescence, 48 h; 420,000 compounds, 15% hits; note: nearly all actives have a fitted effect of over 55% in size
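Cells were dispensed at 400 per well, compounds added by pin tool, plates incubated ≥48 hr at 37 °C, then CellTiter-Glo added for 30 min at room temperature before luminescence reading. Line: DT40 Tdp1-/- complemented with hTDP1; camptothecin omitted.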
A number is an active result; i = inactive; ? = inconclusive; nt = not tested or not shown; [ ] = dose if it differs, or a comment. Unless noted, calls come from the whole dose curve; as a rule, active = well fitted curve in the direction sought with a large enough effect; inconclusive = small, poorly fitted or top-dose-only effect, or another doubt; inactive = no such curve, though single readings can be large; an effect the other way counts as inactive or inconclusive.

SMILES | uPA surface inh | HT1080 IDH1KD tx | DT40 TDP1 CPT | IL1B secr inh | HT1080-NT tox | TDP1 cell noCPT
Cn1cc(-c2ccc(C(=O)Nc3cccc(Oc4ccccc4)c3)c3occc23)cn1 | nt | i | i | i | i | ?
CCC(C)NC(=O)CCCn1c(=O)c2cccn2c2ccccc21 (centres undefined) | nt | nt | i | nt | nt | i
CC[C@@H](C)[C@@H](C(=O)N1CCN(C(=O)OC(C)(C)C)CC1)n1cc(CCCCNC(=O)OC(C)(C)C)nn1 | i | i | 13µM | i | i | 13µM
CCOc1[nH]c(/N=C/c2ccco2)c(C#N)c1C#N | i | i | 20.6µM | i | i | ?
CC1Cc2ccccc2N1C(=O)CN1CCc2ccccc2C1 (centres undefined) | i | i | ? | i | i | 25.9µM
Cc1occc1-c1nnc(SCC(=O)Nc2nccs2)n1CCc1ccccc1 | i | i | 14.6µM | i | i | 18.4µM
Cc1nn(C)c2c1c(C(F)(F)F)cc(=O)n2CC(=O)Nc1ccc(F)cc1F | nt | nt | ? | nt | nt | i
Cc1cccc(COCC(Cc2ccccc2)N2CCN(C(=O)c3ccc(Cl)c(Cl)c3)CCC2=O)c1 (centres undefined) | ? | ? | 21µM | -74 | i | ?
CC(C)C(NC(=O)c1ccc(C(C)(C)C)cc1)C(=O)Nc1ccc(N2CCOCC2)cc1 (centres undefined) | i | i | ? | ? | i | ?
CCOC(=O)N1CCN(S(=O)(=O)N2CCCC(C(=O)NCc3ccccc3OCC)C2)CC1 (centres undefined) | nt | i | ? | i | i | ?
Cc1ccc(O)c(-c2cc(-c3ccccc3C)[nH]n2)c1 | i | i | ? | -95.3 | i | ?
COc1ccc(Cl)cc1C(=O)Nc1cccc(-c2ccc3nncn3n2)c1 | i | i | ? | -64 | i | i
COc1ccc(NC(=O)N2CCC3(CC2)CCN(C(=O)c2cnccn2)CC3)cc1 | nt | nt | i | nt | nt | i
C=CCC(NCc1ccccc1)c1ccc(C)o1 (centres undefined) | i | i | ? | i | i | ?
COC(=O)c1cc(NC2(c3ccccc3)C(=O)c3ccccc3C2=O)cc(C(=O)OC)c1 | nt | nt | i | nt | nt | i
Cc1nn(-c2ccccc2)c(Cl)c1/C=N/Nc1nc2ccccc2n1C | ? | ? | 26µM | i | i | 15µM
CCS(=O)(=O)N1CCN(c2ccc([N+](=O)[O-])c(NCc3ccccc3)c2)CC1 | i | i | ? | i | i | ?
COc1ccc(C(=O)Nc2nc(-c3nnn(-c4ccc(F)cc4F)c3C)ns2)cc1 | nt | nt | 15µM | nt | nt | 13µM
CC1CCCC(NC(=S)Nc2cccc(S(=O)(=O)N(C)C)c2)C1C (centres undefined) | i | ? | ? | i | i | 18µM
COC(=O)[C@H](CC(C)C)NS(=O)(=O)NC(=O)OC(C)(C)C | nt | nt | i | nt | nt | i
CCCCCNc1nc(NCCCO)c(C#N)c2c1CN(C)CC2 | i | i | ? | i | i | ?
CSc1ccccc1NC(=O)CN(C)CC(=O)Nc1cc(C)ccc1C | i | i | i | i | i | 20.6µM
O=C(O)CCC1(CCC(=O)O)CCCC(CCC(=O)O)(CCC(=O)O)C1=O | i | i | i | i | i | i
O=C(CCCn1c(=O)c2cccn2c2ccccc21)Nc1cccc(Cl)c1 | nt | nt | ? | nt | nt | 18µM
CCCN1CCN(C(=O)c2oc3ccccc3c2NC(=O)C2CC2)CC1 | i | i | i | i | i | i
SMILES | uPA surface inh | HT1080 IDH1KD tx | DT40 TDP1 CPT | IL1B secr inh | HT1080-NT tox | TDP1 cell noCPT
CN1Cc2cc(C(=O)c3ccccc3O)cnc2NC1=O | i | i | ? | i | i | ?
O=C(CSc1nnc2c(n1)[nH]c1ccc(F)cc12)NCc1ccc(F)cc1 | i | i | i | i | i | i
CCOc1cc(CNC2CCCC2)cc(Cl)c1OCc1ccccc1 | i | ? | ? | i | 21µM | ?
Cc1c(C(=O)Nc2cc(S(=O)(=O)N3CCOCC3)ccc2N2CCN(C)CC2)oc2ccccc12 | i | i | ? | i | i | 18µM
Cn1c(SCc2ccc(F)cc2)nc2ccc(C(=O)NCc3ccc(F)cc3)cc21 | nt | nt | 16.4µM | nt | nt | 16.4µM
C(=N\Nc1nc2ccccc2[nH]1)/c1ccc2c(c1)OCO2 | i | i | ? | ? | i | ?
O=C(O)c1ccc(NC(=S)NCc2ccccc2)cc1 | i | i | ? | i | i | i
COc1ccccc1-c1noc2ncnc(Nc3ccccc3C)c12 | i | i | 23µM | i | i | 15µM
CCCNC(=O)COc1coc(CN2CCN(c3ccccc3OC)CC2)cc1=O | i | i | i | i | i | i
Cc1c(C(=O)Nc2ccc3c(c2)OCCO3)sc2ncnc(N3CCCCC3C)c12 (centres undefined) | i | i | ? | ? | i | 15µM
COc1cccc(CNC(=O)Cn2ccc3cc(S(=O)(=O)N4CCCCCC4)ccc32)c1 | ? | i | i | ? | i | ?
Cc1ncc(CO)c2c1Oc1nc(-c3ccc(F)cc3)nc(SCc3ccc(F)cc3Cl)c1C2 | nt | nt | i | nt | nt | i
CCOC(=O)N1CCC(NC(=O)c2cn(-c3ccc(OC)cc3)c(=O)c3ccccc23)CC1 | i | i | i | i | i | ?
COc1cc(Br)cc(C(=O)N2CCc3ccccc32)c1OC | nt | i | i | i | i | ?
Cc1ccc(CSC2=NCCN2C(=O)c2ccc([N+](=O)[O-])cc2)cc1 | i | i | i | i | i | i
Cc1ccccc1NCC(=O)N/N=C/c1c(C)c(C(=O)c2ccc(Cl)cc2)n2ccccc12 | i | i | 16.4µM | i | i | 16.4µM
Cc1ccc[n+](CC(=O)Nc2ccc(C)c(C)c2)c1 | i | i | ? | i | i | i
COc1ccc(OC)c(-c2cc(C(=O)Nc3c(C)nn(Cc4ccc(C)cc4)c3C)no2)c1 | nt | nt | 21µM | nt | nt | 18µM
CN(C)S(=O)(=O)c1cccc(NC(=O)CSc2nc3c(cc2C#N)C(=O)CC(C)(C)C3)c1 | i | ? | 9.2µM | -58 | ? | 7.3µM
COc1cc2c(cc1OC)C(C)N(C(=O)Cn1ncc3c1-c1ccccc1OC3)CC2 (centres undefined) | i | i | ? | i | i | ?
Cc1ccc(C(C)C)c(OCC(=O)Nc2c(C(=O)c3ccccc3)oc3ccccc23)c1 | nt | nt | i | nt | nt | ?
COc1ccc(OCCn2c(C)nc3cc(C)c(C)cc32)cc1 | nt | nt | 15µM | nt | nt | 21µM
Cc1cc(NC(=O)CS(=O)(=O)c2ccc(Cl)cc2)no1 | i | i | i | i | i | i
COC(=O)c1cc(NC(=O)Nc2ccc3snnc3c2)cc(C(=O)OC)c1 | nt | nt | i | nt | nt | i
CCOc1ccccc1NC(=O)C1CCC(CNS(=O)(=O)c2ccc3c(c2)CCCC(=O)N3)CC1 (centres undefined) | nt | nt | ? | nt | nt | 23.1µM
Oc1ccc(Cl)cc1-c1cc(-c2cccc(Br)c2)n[nH]1 | i | i | 16.4µM | i | i | 18.4µM

Source: PubChem BioAssay
